# Measured values as given in PubChem BioAssay.
# The source made the active and inactive calls.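 Rule for the calls: active = compound raises GLP1 secretion from the human gut endocrine cells, with no numeric limit stated; inactive = the rest.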 Peptide text beside a SMILES is read from it.
# Assay: GLP1 release stimulators, primary, NCI-H716, NPC library (AID 1117341); note: reference of the scale not given here
# Conditions: NCI-H716 cells, at 10 µM, stronger effect = higher value
row,Structure (SMILES),GLP1 secretion stimulation
1,O=C(Nc1ccc([N+](=O)[O-])cc1Cl)c1cc(Cl)ccc1O,3.3% (inactive)
2,CNC[C@H](O)c1cccc(O)c1,1.4% (inactive)
3,O=NN(CCCl)C(=O)NCCCl,2.2% (inactive)
4,COc1ccnc(CS(=O)c2nc3ccc(OC(F)F)cc3[nH]2)c1OC (stereo not drawn),-0.9% (inactive)
5,COc1ccc2cc3[n+](cc2c1OC)CCc1cc2c(cc1-3)OCO2,0.3% (inactive)
6,CN(Cc1cc(Br)cc(Br)c1N)C1CCCCC1,-1.6% (inactive)
7,O=C(NC(Cc1cc(=O)[nH]c2ccccc12)C(=O)O)c1ccc(Cl)cc1 (stereo not drawn),-0.3% (inactive)
8,NC(=O)NO,-2% (inactive)
9,Cc1ccc(S(=O)(=O)NC(=O)NN2CC3CCCC3C2)cc1 (stereo not drawn),0.8% (inactive)
10,OC[C@H]1O[C@@H](O[C@@H]2[C@@H](CO)O[C@](O)(CO)[C@H]2O)[C@H](O)[C@@H](O)[C@H]1O,0.8% (inactive)
11,NNc1nncc2ccccc12,5.2% (inactive)
12,CCOC(=O)C(C)(C)Oc1ccc(Cl)cc1,-1.1% (inactive)
13,CC(=O)Oc1ccccc1C(=O)O,-3.4% (inactive)
14,NC(=O)c1ncn([C@@H]2O[C@H](CO)[C@@H](O)[C@H]2O)n1,0.7% (inactive)
15,CN(C)c1ccc(C(=C2C=CC(=[N+](C)C)C=C2)c2ccc(N(C)C)cc2)cc1,-16% (inactive)
16,Cn1cnc2c1c(=O)[nH]c(=O)n2C,-0.4% (inactive)
17,COc1ccc(CCN(C)CCCC(C#N)(c2ccc(OC)c(OC)c2)C(C)C)cc1OC (stereo not drawn),-4% (inactive)
18,O=c1oc2c(O)c(O)cc3c(=O)oc4c(O)c(O)cc1c4c23,-2.3% (inactive)
19,CN(C)CCc1c[nH]c2ccc(CS(=O)(=O)N3CCCC3)cc12,1.2% (inactive)

row,Structure (SMILES),GLP1 secretion stimulation
1,COc1cc([C@H]2Oc3cc([C@H]4Oc5cc(O)cc(O)c5C(=O)[C@@H]4O)ccc3O[C@@H]2CO)ccc1O,2.1% (inactive)
2,C/C=C(/C(=C/C)c1ccc(O)cc1)c1ccc(O)cc1,34.7% (active)
3,O=C(O)c1cn(-c2ccc(F)cc2)c2cc(N3CCNCC3)c(F)cc2c1=O,-2.6% (inactive)
4,CN1C(C(=O)Nc2ccccn2)=C(O)c2sccc2S1(=O)=O,0.4% (inactive)
5,COC(=O)Nc1nc2ccc(S(=O)c3ccccc3)cc2[nH]1 (stereo not drawn),8% (inactive)
6,NCC1CCC(C(=O)O)CC1 (stereo not drawn),0.1% (inactive)
7,NC(CO)C(=O)NNCc1ccc(O)c(O)c1O (stereo not drawn),8.5% (inactive)
8,Nc1nc(=S)c2[nH]cnc2[nH]1,1.9% (inactive)
9,O=c1c(-c2ccc(O)cc2)coc2cc(O)cc(O)c12,7% (inactive)
10,CC1(C)NC(=O)N(c2ccc([N+](=O)[O-])c(C(F)(F)F)c2)C1=O,-1.4% (inactive)
11,C1CCC(C(CC2CCCCN2)C2CCCCC2)CC1 (stereo not drawn),4.9% (inactive)
12,N[C@@H](Cc1ccc(O)c(O)c1)C(=O)O,1.9% (inactive)
13,Cc1oncc1C(=O)Nc1ccc(C(F)(F)F)cc1,9% (inactive)
14,NS(=O)(=O)c1cc2c(cc1Cl)NC(C(Cl)Cl)NS2(=O)=O (stereo not drawn),0.9% (inactive)
15,CCCOc1ccc2nc(NC(=O)OC)[nH]c2c1,-1.2% (inactive)
16,Cc1cc(C2CCCCC2)n(O)c(=O)c1,-3.2% (inactive)
17,COC(=O)[C@H](Cc1ccccc1)NC(=O)[C@@H](N)CC(=O)O (H-Asp-Phe-OMe),0.8% (inactive)
18,CC1=CC(=O)c2ccccc2C1=O,-6% (inactive)
19,CCOC(=O)C1=C[C@]2(CC)CCCN3CCc4c(n1c1ccccc41)[C@@H]32,2.8% (inactive)
